Lamin A splicing = changes lamin A minigene splicing in HeLa cells | HeLa LMNA splicing GFP/RFP minigene ratio, 48 h | Potency, µM (top dose mostly 46.1 µM), without a hit: top-dose ratio change, negative = inhibition, hits mostly inhibitors | 200,000 tested, 0.01% active | AID 1487; active = well fitted inhibition curve with a large enough effect in the signal ratio, with a control signal flat, not every such curve was filed as active; inconclusive = small, poorly fitted or top-dose-only effect, or effect the other way, or a change in a side signal; the % refers to the signal ratio; also: potency is read from the fitted curve at half-maximal effect; % is scaled to controls: 0 for no effect and ±100 for the full control effect
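S3 HeLa stable clones carrying a lamin A-EGFP splicing minigene plus DsRed2 were seeded at 600 cells/well in Opti-MEM with 2% FBS, pin-dosed and incubated 48 h at 37°C. Acumen cytometry (488 nm) gave the GFP/RFP total-intensity ratio.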
MBNL1-CUG inh = blocks human MBNL1 binding to CUG repeat RNA. 280,000 tested, 0.036% active. TR-FRET MBNL1-His/biotin-(CUG)12 binding, 665/545 ratio. AID 2675. Potency, µM (highest dose often 57.5 µM), without a hit: at the top dose activity change, negative = inhibition, usual class: inhibitors; active = well fitted inhibition curve with a large enough effect in the signal ratio, with a control signal flat, not every such curve was filed as active; inconclusive = small, poorly fitted or top-dose-only effect, or effect the other way, or a change in a side signal; inactive = no such curve, though single readings can be large or run the other way; the % refers to the signal ratio; also: potency is read from the fitted curve at half-maximal effect; % is scaled to controls: 0 for no effect and ±100 for the full control effect
Target sequence (Q9NR56 whole entry, looked up): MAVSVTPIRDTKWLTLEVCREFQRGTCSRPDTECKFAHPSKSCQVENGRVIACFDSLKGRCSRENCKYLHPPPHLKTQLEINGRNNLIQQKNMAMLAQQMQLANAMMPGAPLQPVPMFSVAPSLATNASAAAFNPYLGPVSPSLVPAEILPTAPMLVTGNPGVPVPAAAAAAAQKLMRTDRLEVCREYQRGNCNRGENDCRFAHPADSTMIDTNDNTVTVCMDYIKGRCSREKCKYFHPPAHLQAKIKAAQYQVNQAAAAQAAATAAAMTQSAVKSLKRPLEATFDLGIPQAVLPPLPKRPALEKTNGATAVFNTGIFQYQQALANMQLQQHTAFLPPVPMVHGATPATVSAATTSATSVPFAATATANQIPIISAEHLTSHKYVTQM
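His-tagged MBNL1 binding to biotinylated (CUG)12 RNA was measured by TR-FRET using terbium anti-His antibody (0.055 ng/ul final) and streptavidin-XL665 (5 nM final). Compounds were titrated 92 nM to 58 uM; 60 min at room temperature.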
CBFb RUNX1 block = CBF-beta/RUNX1 interaction disruption | Q01196+Q13951 | AlphaScreen CBFb-His/RUNX1-biotin binding, biochemical | Potency, µM (top dose mostly 59.8 µM), for the others: top-dose activity, negative = inhibition, actives largely listed as inhibitors | 230,000 tested, under 10 active | AID 1477; also: % of control where 0% means no effect
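His-tagged CBF-beta and biotinylated RUNX1 (30 nM each) were premixed 20 min at room temperature, exposed to compound for 15 min, then given nickel-chelate and streptavidin AlphaScreen beads (50 ng each). After 90 min, AlphaScreen signal was read.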
HTT aggregate = reduces HttQ103-GFP aggregates in PC12 cells | Potency, µM (titrated, usually from 46.1 µM), for inactives: at the highest dose activity change, negative = inhibition, usual class: inhibitors | 220,000 tested, 1.1% active | AID 1688 | PC12 HttQ103-GFP aggregates, Acumen cytometry, 40 h; also: potency is read from the fitted curve at half-maximal effect; % is scaled to controls: 0 for no effect and ±100 for the full control effect; nearly all actives have a fitted effect of over 60% in size
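Steps: seed 1500 PC12 HTTQ103-GFP cells/well; add tebufenozide, 100 nM final; add compound titration; add ATPLite reagent; quantify GFP aggregates by laser scanning cytometry.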
HTT ATP protect = protects HTT-Q103 PC12 cells, measured by ATP; PC12 HTT-Q103 induced, cytoprotection, ATP luminescence, 40 h; Potency, µM (titrated, usually from 56.4 µM), for the others: cytoprotection (ATP increase), usual class: activators; 230,000 tested, 0.14% active; AID 1471; also: potency is read from the fitted curve at half-maximal effect; % of control where 0% means no effect; nearly all actives have a fitted effect of over 45% in size
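PC12 cells with ecdysone-inducible HTT exon 1 Q103-GFP, induced with 100 nM tebufenozide and co-treated with library compounds in a dose series (1536-well, 1500 cells/well). Cytoprotection read as ATP content by ATPlite luminescence.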
NPSR antag = blocks cAMP signaling of the human neuropeptide S receptor | CHO-NPSR cells, cAMP TR-FRET, antagonist mode | Potency, µM (series often up to 38.3 µM), for the others: at the highest dose activity change, negative = inhibition, usual class: inhibitors | 220,000 tested, 1% active; also: potency is read from the fitted curve at half-maximal effect; % is scaled to controls: 0 for no effect and ±100 for the full control effect; nearly all actives have a fitted effect of over 50% in size
Target sequence (Q6W5P4 whole entry, looked up): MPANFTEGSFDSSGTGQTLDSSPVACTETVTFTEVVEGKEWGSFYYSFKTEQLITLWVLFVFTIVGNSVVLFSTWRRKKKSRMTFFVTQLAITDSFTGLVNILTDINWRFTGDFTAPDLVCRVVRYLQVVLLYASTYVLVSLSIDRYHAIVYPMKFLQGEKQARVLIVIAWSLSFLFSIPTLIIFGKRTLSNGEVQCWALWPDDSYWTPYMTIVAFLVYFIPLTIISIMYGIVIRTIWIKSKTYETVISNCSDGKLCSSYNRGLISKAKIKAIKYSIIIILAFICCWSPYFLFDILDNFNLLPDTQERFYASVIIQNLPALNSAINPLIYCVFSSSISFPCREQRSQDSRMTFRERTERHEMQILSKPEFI
Starred values were filed as active, the others as inactive; u = inconclusive; x = not tested or not shown; [ ] = another dose, or the depositor's remark. A selection: hits, their analogues and other compounds. The true share with any hit is near 1.1%. Unless noted, calls follow the shape of the dose curve; as a rule, active = well fitted curve in the direction sought with a large enough effect; inconclusive = small, poorly fitted or top-dose-only effect, or another doubt; inactive = no such curve, though single readings can be large; an effect the other way counts as inactive or inconclusive.

SMILES | Lamin A splicing | MBNL1-CUG inh | CBFb RUNX1 block | HTT aggregate | HTT ATP protect | NPSR antag
O=C1CCCc2nc(N3CCN(Cc4ccccc4)CC3)ncc21 | u | -8% | 2% | 11µM* | -22% | -6%[46.1 µM]
Cn1c(=O)c2c(nc(NCc3ccccc3)n2Cc2ccc(F)cc2)n(C)c1=O | -14% | -19% | -7% | 20µM* | -21%[10 µM] | -22%[46.1 µM]
CCOc1ccc(C(=O)Nc2nnc(S(=O)(=O)N(CC)c3ccccc3C)s2)cc1 | 14%[46 µM] | x | x | x | x | x
CCN(C(=O)CC(C)C)c1nnc(Cn2nnc3ccccc32)s1 | x | x | 5% | -27% | 0.89µM* | 7%
Cc1ccc(C)c(NC(=S)NNC(=O)c2csc3c2CCC(C)C3)c1 (configuration not stated) | u | 4% | -4% | -3% | 1% | -8%[46.1 µM]
CCN(CC)c1nc2nonc2nc1N(CC)CC | 7% | -9% | 0% | 0.45µM* | 17% | -2%[46.1 µM]
CCOC(=O)NC(=O)CSc1nc(C)cc(C(F)(F)F)c1C#N | -2% | 2% | 0% | 10µM* | 31% | -12%[46.1 µM]
Clc1ccc([C@@H](c2ccccc2Cl)C(Cl)Cl)cc1 | x | x | x | x | -9%[1.9 µM] | x
N[C@H](Cc1cccc(-c2ccccc2CP(=O)(O)O)c1)C(=O)O | x | x | x | x | -20%[1.9 µM] | x
Cn1c(=N)c(S(=O)(=O)c2ccccc2)cc2c(=O)n3ccccc3nc21 | 1% | u | 4% | 3.2µM* | -17% | -9%[46.1 µM]
Cc1cc(NC(=O)CSc2nc(-c3cccs3)cc(C(F)(F)F)n2)no1 | u | 15% | 13% | -18% | 6%[10 µM] | -15%[46.1 µM]
CCCCCC[C@@H]([C@H](C)O)n1cnc2c(N)ncnc21 | x | x | x | x | -24%[1.9 µM] | x
O=C(COC(=O)CCc1nc2ccccc2n1-c1ccccc1)Nc1ccc(N2CCCCC2)cc1 | -9% | 5% | -18% | -1% | 3.2µM* | u
COc1ccc(N2CCN(CC(O)c3c[nH]c4ccc(OC)cc34)CC2C)cc1 (configuration not stated) | u | -4% | 2% | 13µM* | -67% | -4%[46.1 µM]
COc1ccc(N2CC(NC(=O)C(c3ccccc3)c3ccccc3)CC2=O)cc1OC (configuration not stated) | -10%[46 µM] | x | x | x | x | x
CCC(C)C(NC(=O)OC(C)(C)C)C(=O)NC1COC2CC(n3ccc(NC(C)=O)nc3=O)OC12 (configuration not stated) | x | x | 9% | x | x | x
Fc1ccc2[nH]c3c(N4CCN(c5ccccc5)CC4)ncnc3c2c1 | u | -3% | -3% | 22µM* | 30%[1.9 µM] | u
COc1cc(CNc2ncnc3c2[nH]c2ccc(C)cc23)cc(OC)c1 | x | -7% | -12% | -11%[9.22 µM] | 12%[10 µM] | -47%
O=C(CCCCC(=O)NCCCc1ccccc1)NCCCc1ccccc1 | x | -1% | x | x | x | x
CN(c1ccc(OCC(=O)OCC(=O)Nc2ccc(Br)cc2)cc1)S(=O)(=O)c1cccs1 | 12% | -10% | -13% | 3% | u | 13%
CCCNC(=O)c1nnsc1S(=O)c1ccc(Cl)cc1 (configuration not stated) | -4%[9.22 µM] | -8% | -2% | 11µM* | -150% | -33%
CC1=C(C(=O)OCc2ccc3c(c2)OCO3)C(c2ccccc2OCc2ccccc2)NC(=O)N1 (configuration not stated) | -15% | 0% | -26% | u | -47% | -14%[46.1 µM]
CCOC(=O)CN(Cc1cc(OC)cc(N(C)C)c1OC)C(=O)C1CC(CO[Si](C)(C)C(C)(C)C)=CN1C(=O)OC(C)(C)C (configuration not stated) | x | x | 8% | x | x | x
O=C(Nc1cccc(S(=O)(=O)N2CCCCC2)c1)Nc1ccc(Cl)cc1Cl | u | x | 2% | 14µM* | 4%[10 µM] | u
CCN(c1cccc(C)c1)S(=O)(=O)c1ccc2c3c(cccc13)C(=O)N2 | u | 70% | 14% | u | -15%[1.9 µM] | -19%[46.1 µM]
SMILES | Lamin A splicing | MBNL1-CUG inh | CBFb RUNX1 block | HTT aggregate | HTT ATP protect | NPSR antag
C=C1C(=O)O[C@@H]2[C@@H]1CC/C(C)=C\CC[C@@]1(C)O[C@H]21 | u | x | 2%[21.7 µM] | 14µM* | u | x
Cc1nn(-c2ccccc2)c2c1C(c1ccc([N+](=O)[O-])cc1)N1C(=N2)C(=O)Nc2ccccc21 (configuration not stated) | u | 38% | -21% | 13µM* | -19%[10 µM] | u
CC(C)Nc1ncnc2ccc(Br)cc12 | u | -1%[11.5 µM] | 5% | 6.3µM* | x | 11%
COc1ccc(C2/C=C\CN(C(=O)C3CCCCC3)C(C)C(=O)N2Cc2ccc(F)cc2)cc1 (configuration not stated) | x | x | 0% | x | x | x
Cc1ccc(NC2=CC(=O)C(=O)c3ccccc32)cc1 | u | u | 4% | 10µM* | -74%[10 µM] | -12%[46.1 µM]
Cc1noc(C)c1COC(=O)[C@H](C)NS(=O)(=O)c1ccc(Cl)c(Cl)c1 | -3% | 1% | 5% | -10% | -21% | -17%[46.1 µM]
CCCCS(=O)(=O)N1C2=NC(C(=O)OC)=C(C(=O)OC)[C@@H]3N(C)c4ccccc4[C@]23C[C@H]1C(=O)OC | -4%[9.22 µM] | x | -1%[13.1 µM] | x | -21%[10 µM] | x
COc1cc2c(C#N)c(N3CCCC3)nc(N)c2c(N)n1 | x | u | 11% | -1%[9.22 µM] | 2%[10 µM] | -18%
C/C(=C\C(=O)O)C(=O)Nc1nccs1 | 0% | 1% | -3% | 0.11µM* | 2% | -9%[46.1 µM]
NS(=O)(=O)c1ccc(CNC(=O)c2cc(-c3ccccn3)nc3ccc(Cl)cc23)cc1 | x | 400% | -2% | 9% | -18% | 13µM*
CN(C)c1ccc(-c2nc(NCc3cccnc3)c3ccccc3n2)cc1 | u | x | x | x | -108% | x
CC(=O)Nc1ccc(NC(=O)CN(c2cc(Cl)ccc2Cl)S(C)(=O)=O)cc1 | x | -7% | -1% | 32µM* | -7% | 11%
CCC(=O)OCc1cnc(C)c2oc(=O)c(C(=O)Nc3ccc(CC)cc3)cc12 | 3%[46 µM] | x | x | x | x | x
O=Cc1ccccc1OCCOc1ccccc1C=O | u | 0% | 11% | 35µM* | -24%[10 µM] | 20%[46.1 µM]
CN(C)CCCNC(=O)c1ccc(-c2nc(-c3ccc(Cl)cc3)cs2)cc1 | 0% | u | 4% | u | -111% | 10µM*
Cc1noc(C)c1-c1ccc2ncnc(NC3CCCc4ccccc43)c2c1 (configuration not stated) | x | x | 2% | x | x | x
CN(NC(=O)c1cccc(Cl)c1)c1nc(-c2ccccc2)nnc1C(F)(F)F | 2% | -4% | 2% | 1µM* | x | -20%[46.1 µM]

From PubChem
